Giardia kill: Small Molecules that selectively kill Giardia lamblia: qHTS; activity change, % at 7.66 µM, hits read low; AID 540267, 2011; Giardia lamblia trophozoite viability; hit rate 0.15% among 340,000; in the data active = activity change below about -80%; inconclusive = between about -30% and that limit;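 note: parasites exposed to compound for two days anaerobically before the ATP read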
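Giardia trophozoites, 100 cells per well, were exposed to compounds for 48 hrs at 37 deg C under anaerobic conditions; viability was then read as ATP content by bioluminescence after 15-30 min at room temperature.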
TDP1 cell CPT: qHTS for Inhibitors of human tyrosyl-DNA phosphodiesterase 1 (TDP1): qHTS in cells in presence of CPT | chicken DT40 Tdp1-/-;hTDP1 cells + 20 nM CPT, ATP luminescence, 48 h | Potency, µM (highest dose often 46.2 µM), usual class: inhibitors | hit rate 12% among 420,000; note: nearly all actives have a fitted effect of over 55% in size
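Cell growth measured by CellTiter-Glo luminescence after a minimum 48 h, 37 C compound exposure with 20 nM CPT in Tdp1-knockout DT40 cells stably expressing hTDP1, seeded 400/well; qHTS titration format.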
DT40 TDP1 no CPT: qHTS for Inhibitors of human tyrosyl-DNA phosphodiesterase 1 (TDP1): qHTS in cells in absence of CPT; DT40 Tdp1-/- hTDP1 cells, no CPT, ATP luminescence, 48 h; Potency, µM (highest dose often 46.2 µM), hits mostly inhibitors; hit rate 15% among 420,000; note: nearly all actives have a fitted effect of over 55% in size
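Growth of hTDP1-complemented DT40 Tdp1-knockout cells is measured by ATP luminescence after at least 48 hr compound exposure at 37 °C, with DMSO substituting for the 20 nM CPT used in the parallel screen.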
ELG1 DNA repair: qHTS screen for small molecules that inhibit ELG1-dependent DNA repair in human embryonic kidney (HEK293T) cells expressing luciferase-tagged ELG1; hit rate 2.3% among 330,000; Potency, µM (titrated, usually from 46.1 µM), actives largely listed as inhibitors; HEK293T ELG1-luciferase reporter, luminescence, 16 h; DNA damage induced by 5-fluorouridine; AID 504467, 2011; note: nearly all actives have a fitted effect of over 55% in size
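Cells (2,000 per well) received 5-fluorouridine plus test compound or DMSO and were incubated 16 hr at 37 °C, 5% CO2. Luciferase activity was read by luminescence 30 min after ONE-Glo addition; signal suppression marked inhibition of damage-induced ELG1 function.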
IL1B secr inh: qHTS for Inhibitors of Inflammasome Signaling: IL-1-beta AlphaLISA Primary Screen | hit rate 4.7% among 360,000 | AID 743279, 2014 | THP-1 LPS/ATP IL-1B secretion, AlphaLISA, 16 h; hits give low values | activity change, % at 57.5 µM; in the data active = activity change below about -50%; inconclusive = mostly about -30% to -49%
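Secreted IL-1B measured by AlphaLISA bead assay after 16 h compound exposure of THP-1 cells; compounds (final up to 57.5 uM) added 1 h before LPS (250 ng/mL) and ATP (1.25 mM) stimulation; lower signal means less secretion.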
TDP1 block: qHTS Assay for Inhibitors of Tyrosyl-DNA Phosphodiesterase (TDP1) | Tyrosyl-DNA phosphodiesterase 1 (Homo sapiens), Q9NUW8 | recombinant TDP1, AlphaScreen DNA substrate cleavage | Potency, µM (doses to about 130 µM), most hits filed as inhibitors | hit rate 0.28% among 350,000 | AID 485290, 2010; note: nearly all actives have a fitted effect of over 40% in size
Target sequence (Q9NUW8 whole entry, looked up): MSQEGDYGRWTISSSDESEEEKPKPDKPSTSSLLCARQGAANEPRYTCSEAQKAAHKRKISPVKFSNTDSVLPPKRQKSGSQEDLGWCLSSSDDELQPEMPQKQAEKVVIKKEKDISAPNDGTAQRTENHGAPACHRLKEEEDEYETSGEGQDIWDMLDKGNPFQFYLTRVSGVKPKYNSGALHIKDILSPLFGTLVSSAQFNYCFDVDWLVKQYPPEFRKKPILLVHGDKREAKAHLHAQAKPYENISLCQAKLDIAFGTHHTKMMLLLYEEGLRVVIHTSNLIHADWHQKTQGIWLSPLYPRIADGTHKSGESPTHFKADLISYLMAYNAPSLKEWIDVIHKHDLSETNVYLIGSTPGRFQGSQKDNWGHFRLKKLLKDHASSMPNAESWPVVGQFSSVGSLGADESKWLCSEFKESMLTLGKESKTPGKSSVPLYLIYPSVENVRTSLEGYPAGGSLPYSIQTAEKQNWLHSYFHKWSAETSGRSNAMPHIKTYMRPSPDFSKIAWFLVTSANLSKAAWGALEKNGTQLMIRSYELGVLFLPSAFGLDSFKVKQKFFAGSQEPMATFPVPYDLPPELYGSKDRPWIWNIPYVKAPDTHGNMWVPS
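Steps: enzyme plus compound, 15 min RT; add biotin/phosphotyrosine-FITC oligonucleotide (15 nM final), react 5 min; add donor/acceptor beads (10 ug/ml final), 10 min; read AlphaScreen. Tdp1 at 1 nM final.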
Numbers stand for hits; [ ] = another dose, or the depositor's remark. Most compounds without a hit are left out; they make up all but 19% or so of the library. Unless noted, calls come from the whole dose curve; as a rule, active = well fitted curve in the direction sought with a large enough effect; inconclusive = small, poorly fitted or top-dose-only effect, or another doubt; inactive = no such curve, though single readings can be large; an effect the other way counts as inactive or inconclusive.

For Cc1nc2sccn2c(=O)c1S(=O)(=O)Nc1cc(Cl)ccc1O the results were TDP1 cell CPT inconclusive, DT40 TDP1 no CPT inconclusive and TDP1 block inactive.
COc1ccc(C2=NN(C(=O)c3ccccc3)C(c3ccccc3)C2)c(O)c1 (stereo unspecified) was read as Giardia kill inactive, TDP1 cell CPT inconclusive, DT40 TDP1 no CPT 18.4µM, ELG1 DNA repair inconclusive and IL1B secr inh inactive.
Screening CCC(Oc1ccccc1)C(=O)Nc1ccc(OCc2cc(=O)n3ccc(C)cc3n2)cc1 (stereo unspecified) returned TDP1 cell CPT inconclusive, DT40 TDP1 no CPT 18µM and TDP1 block inactive.
CC1CCCN(c2c3c(nc4ccccc24)CCCC3)C1 (stereo unspecified) was read as Giardia kill inactive, TDP1 cell CPT inconclusive, DT40 TDP1 no CPT inconclusive, ELG1 DNA repair inactive and IL1B secr inh -89.2.
COc1cc(OC)cc(C(=O)N[C@H](C(=O)OCC(=O)Nc2ccc3c(c2)OCO3)C(C)C)c1 was read as Giardia kill inactive, TDP1 cell CPT inactive, DT40 TDP1 no CPT inactive, ELG1 DNA repair inconclusive, IL1B secr inh inactive and TDP1 block inactive.
`Cn1nc([N+](=O)[O-])nc1Sc1nnc(-c2ccccc2)o1` gave Giardia kill inactive, TDP1 cell CPT 5.2µM, DT40 TDP1 no CPT 4.6µM, ELG1 DNA repair inconclusive, IL1B secr inh -96 and TDP1 block inactive.
Screening COC(=O)[C@H](C)NC(=O)C/C=C\[C@@H](C)[C@H]1C=C[C@H](O)[C@@H](CO)O1 returned TDP1 block inactive[21 µM].
For O=C(/C=C/c1ccccc1Cl)Nc1ccccc1 the results were Giardia kill inactive, TDP1 cell CPT inactive, DT40 TDP1 no CPT inactive, ELG1 DNA repair inconclusive, IL1B secr inh -65 and TDP1 block inactive.
Screening CCN(Cc1cc(OC)c(OC)c(OC)c1)C(=S)Nc1cccc(SC)c1 returned Giardia kill inactive, TDP1 cell CPT inconclusive, DT40 TDP1 no CPT 23µM, ELG1 DNA repair inconclusive, IL1B secr inh inactive and TDP1 block inactive.
Screening CC1=C(C(=O)Nc2cccnc2)C(c2ccccc2)n2nc(SCc3ccccc3Cl)nc2N1 (stereo unspecified) returned TDP1 cell CPT inactive, DT40 TDP1 no CPT inactive and TDP1 block inactive.
`Cn1nc(C(=O)NNC(=O)C2CSC3(C)CCC(=O)N23)c2ccccc2c1=O` (stereo unspecified) gave Giardia kill inactive, TDP1 cell CPT inactive, DT40 TDP1 no CPT inactive, ELG1 DNA repair inconclusive, IL1B secr inh inactive and TDP1 block inactive.
`CCOC(=O)c1sc(NC(=O)C(C)Sc2nc(-c3ccccc3)cc(C(F)(F)F)n2)c(C(=O)OC)c1C` (stereo unspecified) gave TDP1 cell CPT inactive, DT40 TDP1 no CPT inactive and TDP1 block inactive.
O=C(NCCc1ccc(Cl)cc1)c1nc(-c2cccc(F)c2)n2c1CCCCC2 was read as TDP1 cell CPT 18µM, DT40 TDP1 no CPT 9.2µM and TDP1 block inactive.
Screening CN(C)/C=N/c1nc2nccc(-c3ccccn3)n2n1 returned Giardia kill inactive, TDP1 cell CPT inactive, DT40 TDP1 no CPT inactive, ELG1 DNA repair inactive, IL1B secr inh inactive and TDP1 block inactive.
CCCCn1nc2cc(C(=O)NCCc3cccs3)ccc2c1OCC was read as Giardia kill inactive, TDP1 cell CPT inactive, DT40 TDP1 no CPT inconclusive, ELG1 DNA repair inactive, IL1B secr inh inactive and TDP1 block inactive.
Screening CN(C)C(CNC(=O)c1cccc(S(=O)(=O)N2CCN(c3ccccc3)CC2)c1)c1ccccc1 (stereo unspecified) returned Giardia kill inactive, TDP1 cell CPT inconclusive, DT40 TDP1 no CPT inconclusive and IL1B secr inh inactive.

Screening results: PubChem BioAssay, National Center for Advancing Translational Sciences (NCATS)
